# PP5 inh – inhibitors of human protein phosphatase 5 (PP5); AID 1987; 320,000 compounds, 0.18% hits; inhibition, % at 6.7 µM; P53041; purified PP5c, OMFP substrate fluorescence;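 active = inhibition above the campaign's mean inhibition across all tested compounds plus 3 SD, cut at about 9.5% in these data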;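 note: 0% = DMSO only and 100% = 100 µM cantharidin control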
# PAFAH1B2 FP inh – inhibitors of human PAFAH1B2 | P68402 | recombinant PAFAH1B2, FP-rhodamine activity probe, fluorescence polarization | inhibition, % at 3.39 µM | 340,000 compounds, 1.2% hits;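 active = inhibition above the mean of all tested compounds plus 3 SD, cut at about 24% in these data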;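 note: 0% = enzyme with DMSO and 100% = wells lacking PAFAH1B2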
# Target sequence (P68402 whole entry, looked up): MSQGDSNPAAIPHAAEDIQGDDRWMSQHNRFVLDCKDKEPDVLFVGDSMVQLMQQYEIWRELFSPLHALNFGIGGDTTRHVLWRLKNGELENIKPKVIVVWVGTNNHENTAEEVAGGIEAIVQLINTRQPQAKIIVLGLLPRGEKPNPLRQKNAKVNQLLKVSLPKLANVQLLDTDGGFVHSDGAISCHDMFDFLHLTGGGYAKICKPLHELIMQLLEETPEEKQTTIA
# PAFAH1B3 inh – inhibitors of human PAFAH1B3. Q15102. recombinant PAFAH1B3, FP-rhodamine probe, fluorescence polarization. 340,000 compounds, 0.28% hits. inhibition, % at 3.39 µM;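 active = inhibition above the screen-wide average of all tested compounds plus 3 SD, cut at about 25% in these data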;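 note: 0% = enzyme with DMSO only and 100% = wells lacking PAFAH1B3 protein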
# Target sequence (Q15102 whole entry, looked up): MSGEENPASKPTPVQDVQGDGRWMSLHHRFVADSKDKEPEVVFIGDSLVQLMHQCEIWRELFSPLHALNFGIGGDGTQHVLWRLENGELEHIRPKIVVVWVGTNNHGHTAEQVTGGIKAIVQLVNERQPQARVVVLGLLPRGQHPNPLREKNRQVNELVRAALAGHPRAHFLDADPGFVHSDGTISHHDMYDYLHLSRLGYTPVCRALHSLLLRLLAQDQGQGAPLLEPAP
# PAFAH2 FP inh – PAFAH2 (human) inhibition; recombinant PAFAH2, FP-rhodamine activity probe, fluorescence polarization; inhibition, % at 3.39 µM; 340,000 compounds, 0.99% hits; Q99487;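 active = inhibition above the mean over all tested compounds plus 3 SD, cut at about 30% in these data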;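 note: inhibitors block probe labeling of enzyme so polarization drops; 0% = enzyme with DMSO and 100% = wells lacking PAFAH2 protein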
# pPAFAH inh – inhibitors of human plasma PAF acetylhydrolase (pPAFAH). recombinant pPAFAH, FP-rhodamine probe fluorescence polarization. AID 463082. inhibition, % at 3.39 µM. 330,000 compounds, 1.5% hits. Q13093;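 active = inhibition above the mean inhibition across the screen plus 3 SD, cut at about 25% in these data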;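 note: inhibitors block binding of the rhodamine activity-based probe so polarization drops; 0% = enzyme with DMSO and 100% = wells lacking pPAFAH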
# PP1 counter – PP1-alpha (human) inhibition in PP5 counter-screen; P62136; purified PP1alpha, OMFP fluorescence; inhibition, % at 6.7 µM; 320,000 compounds, 0.9% hits; AID 2235;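 active = inhibition above the mean inhibition of all tested compounds plus 3 SD, computed separately for each screening campaign, cut at about 15% in these data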
# PAFAH2 confirm – PAFAH2 (human) inhibition, confirmed | shares compounds with PAFAH2 FP inh | recombinant PAFAH2, FP-rhodamine activity probe, fluorescence polarization | inhibition, % at 3.39 µM | 2,300 compounds, 65% hits | AID 493030;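 active = mean inhibition over three repeats above a set limit taken from the earlier primary screen, cut at about 30% in these data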;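 note: inhibitor blocks binding of rhodamine activity probe so polarization falls; 0% = enzyme with DMSO and 100% = wells lacking PAFAH2 protein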
# Starred values were filed as active, the others as inactive; . = no result given. Hits are enriched below; roughly 3.4% of the tested compounds scored in any of these assays.
SMILES,PP5 inh,PAFAH1B2 FP inh,PAFAH1B3 inh,PAFAH2 FP inh,pPAFAH inh,PP1 counter,PAFAH2 confirm
O=C1COc2ccc(C(=O)COC(=O)c3ccc([N+](=O)[O-])cc3Cl)cc2N1,.,3,5,-2,.,.,.
COc1ccc(-c2nc3ccccc3c(=O)o2)cc1OC,1,-1,5,41*,-5,-3,34*
Cc1cc(C)cc(NC(=O)C[n+]2ccccc2)c1,.,4,7,7,.,.,.
Cc1ccc(NC(=O)COC(=O)C2C3CC4OC(=O)C2C4C3)cc1 (stereo unspecified),0,2,4,55*,-3,1,55*
Cc1c(Br)c([N+](=O)[O-])nn1CCCC(=O)NC(C)c1ccccc1 (stereo unspecified),-1,6,7,3,5,-1,.
CCN1CCN(S(=O)(=O)c2ccc(Cl)c(C(=O)NCc3nc4ccccc4[nH]3)c2)CC1,.,5,9,6,2,.,.
COc1ccc(-c2nc(CS(=O)(=O)CC(=O)NCc3ccccc3OC)c(C)o2)cc1,3,3,-1,-3,0,1,.
CC(NC(=O)COC(=O)/C=C/c1cccc(F)c1)c1ccccc1 (stereo unspecified),.,9,0,46*,6,.,34*
Cc1nc(NS(=O)(=O)c2ccccc2)sc1C(=O)NNS(=O)(=O)c1ccccc1,1,18,5,1,7,-2,.
COc1ccc(C(=O)OCC(=O)NC2CC2)cc1F,.,1,9,49*,0,.,31*
CC(=O)c1c(C)[nH]c(C(=O)OCC(=O)Nc2cccc(S(=O)(=O)N3CCCC3)c2)c1C,1,-6,-5,37*,-9,-1,15
COc1ccccc1CNS(=O)(=O)c1ccc2c(c1)oc(=O)n2C,1,-2,1,-2,1,1,.
Cc1ccc(NC(=O)Cc2ccccc2Cl)cc1S(=O)(=O)N(C)C,0,-6,0,6,2,1,.
Cc1ccc(S(=O)(=O)Nc2c(O)c3ccccc3oc2=O)cc1C,0,11,4,43*,3,-2,25
Cc1ccc(S(=O)(=O)N2CCOCC2)cc1NC(=O)COC(=O)c1ccc(OCc2c(C)noc2C)cc1,4,4,7,44*,11,3,51*
CCc1cc2c(=O)oc(-c3ccc(Br)cc3)nc2s1,.,-2,0,78*,.,.,67*
COc1cc(/C=C/C(=O)OCC(=O)Nc2cc(S(=O)(=O)N3CCCCC3)ccc2C)ccc1O,1,-2,-5,75*,12,1,79*
O=C(/C=C/c1ccccc1)OCCN=C1NS(=O)(=O)c2ccccc21,0,4,6,30*,0,-3,22
NC(=O)c1cc([N+](=O)[O-])ccc1Nc1ccccc1,1,7,0,-5,5,0,.
COc1ccc(/C=C2/CCC(CN3CCOCC3)C2=O)cc1 (stereo unspecified),.,1,7,-1,.,.,.
O=C(O)COc1ccccc1/C=N/NC(=O)CN1CCN(Cc2ccccc2Cl)CC1,1,4,6,2,1,-2,.
COc1ccc(CNC(=O)C2CCC(=O)N(CCCN3CCCC3=O)C2)c(OC)c1 (stereo unspecified),-2,-1,0,-4,7,-4,.
Nc1ncnc2c1ncn2-c1ccccc1Cl,.,5,7,-8,.,.,.
COC(=O)c1cccc(C(=O)N2CCCC(CCC(=O)N(C)CCc3ccccn3)C2)c1 (stereo unspecified),2,3,6,1,-4,-2,.
CC(C)NC(=O)COC(=O)c1ccc(O)cc1,-9,3,5,48*,-4,0,24
SMILES,PP5 inh,PAFAH1B2 FP inh,PAFAH1B3 inh,PAFAH2 FP inh,pPAFAH inh,PP1 counter,PAFAH2 confirm
CCCCn1c(N)c(N(CC(C)C)C(=O)c2ccc(S(=O)(=O)N3CCCCCC3)cc2)c(=O)[nH]c1=O,0,7,6,0,2,-2,.
COC(=O)c1[nH]c2cc(C)ccc2c1NC(=O)CN1CCN(c2ccccc2OC)CC1,5,6,3,7,5,4,.
Cc1cc(Br)c(NC(=O)COC(=O)C2CCCCC2)c(Br)c1,.,-1,-3,33*,7,.,32*
CCOc1ccc(Br)cc1S(=O)(=O)Nc1ccc(C(=O)OCC(=O)Nc2ccc(C#N)cc2)cc1,3,-14,-41,36*,-12,-5,30*
O=C1NC(=S)S/C1=C\c1cc(Cl)ccc1Cl,.,6,12,-3,.,.,.
O=C(c1ccccc1NS(=O)(=O)c1cccc([N+](=O)[O-])c1)N1CCCC1,2,5,3,-3,0,3,.
CCCn1c(SCC(=O)Nc2nnc(CC)s2)nnc1-c1ccncc1,0,2,-1,4,3,-4,.
O=C(OCCCc1cc2ccccc2c(=O)o1)c1ccc2c(c1)OCO2,-2,-2,0,38*,8,2,15
Cc1ccc(CO/N=C/c2c(O)cc(C)oc2=O)cc1,3,22,4,37*,-1,-4,12
Oc1c(Cl)cc(Cl)cc1CNc1nc2ccccc2[nH]1,2,6,9,20,18,3,.
O=C(COC(=O)c1cccc(S(=O)(=O)N2CCCC2)c1)Nc1ccccc1,0,5,8,72*,8,1,76*
COc1cc(/C=N/NC(=O)c2ccc(COc3cc(C)ccc3C(C)C)cc2)cc(OC)c1O,2,0,7,-11,7,9,.
COc1cc(/C=C/C(=O)OCC(=O)N2CCc3ccccc3C2)ccc1O,0,0,8,35*,8,2,36*
CC(C)N1CCN(C(=O)c2ccc([N+](=O)[O-])cc2)CC1,0,.,.,.,1,-4,.
CSCCC(NS(=O)(=O)c1ccc(Cl)cc1)C(=O)O (stereo unspecified),-1,4,-1,35*,-2,1,29
CN(C)c1ccc(NC(=O)COC(=O)c2ccc3c(c2)OCO3)cc1,.,-2,-1,32*,11,.,27
COc1ccc(C(=O)OCC(=O)NC(Cc2ccccc2)C(C)=O)cc1S(=O)(=O)N1CCCC1 (stereo unspecified),.,1,3,35*,.,.,32*
COc1cccc(C(=O)OCn2nnc3ccccc3c2=O)c1OC,4,0,-3,50*,9,-5,45*
CSc1ccccc1NC(=O)COC(=O)CCC(=O)c1ccc(F)cc1,.,1,-9,5,21,.,.
Cc1nc(NC(=O)COC(=O)/C=C/c2ccco2)c(Cl)cc1Cl,1,0,3,35*,13,-3,18

# Screens deposited in PubChem by The Scripps Research Institute Molecular Screening Center.
